Data as given in PubChem BioAssay (EPA / NIEHS).
The source made the active and inactive calls. How the source made its calls: active means hit-call score of the fitted dose curve at least 0.9, where 1 is the maximum; inactive means score below 0.9.

Columns and labels:
[1] = ATG_GLI_CIS: Attagene CIS-FACTORIAL HepG2 Assay for human Zinc Finger Protein GLI1 (AID 2282945); conditions: HepG2, Attagene cis-factorial reporter mRNA, GLI element; actives raise or lower the signal
Procedure, shortened: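 Bidirectional curve fits relative to DMSO, using reporter mRNA levels from RT-PCR plus capillary electrophoresis. Cells were HepG2 transiently carrying cis-regulated reporter constructs, harvested 24 h after dosing.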

[2] = target: Bile acid receptor (Homo sapiens) (UniProt Q96RI1); experiment: ATG_IR1_CIS: Attagene CIS-FACTORIAL HepG2 Assay for human Nuclear Receptor Subfamily 1 Group H Member 4 (NR1H4), IR1 submotif (AID 2282946); conditions: IR1 reporter transcription, actives raise or lower the signal
Procedure, shortened: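 HepG2 cells transiently transfected with multiplexed cis-element reporter units read endogenous transcription factor activity. After 24 h compound exposure, reporter mRNA was quantified by RT-PCR, fluorescent labelling, HpaI digestion and capillary electrophoresis; bidirectional fitting versus DMSO baseline.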

[3] = ATG_GRE_CIS: Attagene CIS-FACTORIAL HepG2 Assay for human Glucocorticoid Response Elements (GRE) (AID 2282947); conditions: HepG2 GRE cis-reporter, Attagene multiplex mRNA; actives raise or lower the signal
Procedure, shortened: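 Reporter transcripts read by RT-PCR with capillary electrophoresis fluorescence after a 24 h chemical exposure of HepG2 cells transiently transfected with multiple cis-element reporter units. Gain or loss fitted against DMSO.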

[4] = ATG_ISRE_CIS: Attagene CIS-FACTORIAL HepG2 Assay for human Interferon Regulatory Factor 1 (IRF1) binding to an Interferon-Stimulated Response Element (ISRE) (AID 2282948); conditions: HepG2 ISRE cis-reporter (Attagene), mRNA transcription readout; actives raise or lower the signal
Procedure, shortened: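 Uses HepG2 liver cells transfected with cis-regulated reporters and measures mRNA 24 h post-dosing through RT-PCR, primer-extension labelling and capillary electrophoresis, with DMSO as negative control.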

[5] = ATG_M_32_CIS: Attagene CIS-FACTORIAL HepG2 Assay for M32 Transcription Factor (Internal Marker) (AID 2282949); conditions: HepG2 Attagene cis-factorial M32 reporter, mRNA; actives raise or lower the signal;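 further: background control marker of the multiplexed CIS panel rather than a real target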
Procedure, shortened: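 HepG2 human liver cells transiently transfected with cis-promoter-driven multiple reporter transcription units, dosed 24 h. Reporter mRNA quantified by RT-PCR, FAM-labelled primer extension, HpaI digest and capillary electrophoresis; bidirectional fit versus DMSO baseline.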

[6] = ATG_M_06_CIS: Attagene CIS-FACTORIAL HepG2 Assay for M06 Transcription Factor (Internal Marker) (AID 2282950); conditions: HepG2 Attagene CIS-FACTORIAL M06 internal marker reporter; actives raise or lower the signal
Procedure, shortened: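 Fluorescence-labelled RT-PCR products from cis-promoter reporter units, cut with HpaI and resolved by capillary electrophoresis, give the signal. Cells are human HepG2, dosed for 24 h. Serves as background control, fitted relative to DMSO.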

[7] = target: Hypoxia-inducible factor 1-alpha (Homo sapiens) (UniProt Q16665); experiment: ATG_HIF1a_CIS: Attagene CIS-FACTORIAL HepG2 Assay for human Hypoxia Inducible Factor 1 (HIF1A) (AID 2282951); conditions: HepG2 Attagene cis-factorial HIF1a reporter transcription; actives raise or lower the signal
Procedure, shortened: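 Cis-element reporter constructs were transiently transfected into HepG2 cells, which were treated for 24 h; reporter RNA was reverse-transcribed, amplified, labelled and resolved by capillary electrophoresis.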

[8] = target: Hepatocyte nuclear factor 6 (Homo sapiens) (UniProt Q9UBC0); experiment: ATG_HNF6_CIS: Attagene CIS-FACTORIAL HepG2 Assay for human Hepatocyte Nuclear Factor 6 (HNF6) (AID 2282952); conditions: HepG2 Attagene cis-factorial HNF6 reporter transcription; actives raise or lower the signal
Procedure, shortened: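 First, HepG2 cells were transfected with the multiplexed cis reporter library and dosed with chemical for 24 h. Next, RNA was reverse-transcribed, PCR-amplified and fluorescently labelled. Finally, HpaI-digested fragments were read by capillary electrophoresis.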

[9] = target: Heat shock factor protein 1 (Homo sapiens) (UniProt Q00613); experiment: ATG_HSE_CIS: Attagene CIS-FACTORIAL HepG2 Assay for human Heat Shock Transcription Factor 1 (HSE) (AID 2282953); conditions: HepG2 HSE cis-reporter, Attagene RNA transcription; actives raise or lower the signal
Procedure, shortened: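 After a 24 h incubation with test chemical, transfected HepG2 cells were harvested for RNA; reporter transcripts were measured by RT-PCR and capillary electrophoresis. Values reflect gain or loss of signal relative to DMSO.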

[10] = ATG_MRE_CIS: Attagene CIS-FACTORIAL HepG2 Assay for human Metal Responsive Element (MRE) (AID 2282954); conditions: HepG2 MRE cis-reporter transcription, Attagene multiplex; actives raise or lower the signal
Procedure, shortened: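 Endogenous MRE-dependent transcription read as reporter mRNA in transiently transfected human HepG2 cells at 24 h. RNA reverse-transcribed, PCR-amplified, labelled and resolved by capillary electrophoresis; gain or loss relative to DMSO.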

[11] = ATG_PBREM_CIS: Attagene CIS-FACTORIAL HepG2 Assay for human Phenobarbital-responsive Enhancer Module (PBREM) (AID 2282955); conditions: HepG2 PBREM cis-reporter, Attagene multiplexed transcription; actives raise or lower the signal
Procedure, shortened: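 Multiplexed cis-reporter readout in human hepatoma HepG2 cells; PBREM-regulated transcript quantified after 24 h exposure by fluorescent RT-PCR fragment analysis. Signal changes up or down fitted relative to DMSO.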

[12] = target: Paired box protein Pax-6 (Homo sapiens) (UniProt P26367); experiment: ATG_Pax6_CIS: Attagene CIS-FACTORIAL HepG2 Assay for human Paired Box 6 (PAX6) (AID 2282956); conditions: HepG2 CIS-FACTORIAL PAX6 reporter transcription, RNA readout; actives raise or lower the signal
Procedure, shortened: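 DMSO-referenced bidirectional fits of reporter mRNA fluorescence; HepG2 with transient cis-promoter MRTUs, 24 h post-dose, RT-PCR plus capillary electrophoresis detection.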

[13] = ATG_PPRE_CIS: Attagene CIS-FACTORIAL HepG2 Assay for human Peroxisome Proliferator-activated Response Element (PPRE) (AID 2282958); conditions: HepG2 PPRE cis-element reporter, Attagene transcription factor profiling; actives raise or lower the signal
Procedure, shortened: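 DMSO served as negative control and baseline for bidirectional curve fitting. Signal came from PPRE-regulated reporter mRNA in HepG2 cells, measured 24 h post-dosing by RT-PCR, 6-FAM primer extension and capillary electrophoresis.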

[14] = ATG_RORE_CIS: Attagene CIS-FACTORIAL HepG2 Assay for human RAR-related Orphan Receptor Element (RORE) (AID 2282959); conditions: HepG2 Attagene cis-factorial RORE reporter, mRNA; actives raise or lower the signal
Procedure, shortened: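 Transfect HepG2 with MRTUs; treat 24 h; extract RNA; RT with oligo(dT); PCR with reporter-specific primers; 6-FAM primer extension; HpaI digest 2 h at 37 C; capillary electrophoresis. Fit vs DMSO, bidirectional.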

[15] = ATG_Sox_CIS: Attagene CIS-FACTORIAL HepG2 Assay for human SRY-box transcription factor (SOX) (AID 2282960); conditions: HepG2 Attagene cis-factorial SOX reporter, mRNA; actives raise or lower the signal
Procedure, shortened: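 Fluorescence-labelled cDNA fragments from reporter transcripts, sized by CE, give the signal. Cells: HepG2, transiently transfected with cis-regulated reporter units. Exposure 24 h; DMSO negative control; bidirectional curve fitting.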

[16] = target: Transcription factor Sp1 (Homo sapiens) (UniProt P08047); experiment: ATG_Sp1_CIS: Attagene CIS-FACTORIAL HepG2 Assay for human Specificity Protein 1 (Sp1) (AID 2282961); conditions: HepG2 Sp1 cis-reporter transcription, actives raise or lower the signal
Procedure, shortened: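 Chemicals are dosed onto HepG2 cells transfected with multiple cis-promoter reporter constructs, and after 24 h reporter RNA is reverse-transcribed, PCR-amplified and resolved by capillary electrophoresis for fluorescence quantitation; activity is scored up or down against DMSO.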

[17] = ATG_SREBP_CIS: Attagene CIS-FACTORIAL HepG2 Assay for human Sterol Regulatory Element Binding (SREBP) (AID 2282962); conditions: HepG2 Attagene cis-factorial SREBP reporter, mRNA; actives raise or lower the signal
Procedure, shortened: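 In this cis-format assay, HepG2 liver cells express reporters controlled by promoter elements responsive to native transcription factors. Exposure lasts 24 h; reporter mRNA fluorescence from capillary electrophoresis gives the signal, fitted bidirectionally against DMSO.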

[18] = target: Signal transducer and activator of transcription 3 (Homo sapiens) (UniProt P40763); experiment: ATG_STAT3_CIS: Attagene CIS-FACTORIAL HepG2 Assay for human Signal Transducer and Activator of Transcription 3 (STAT3) (AID 2282963); conditions: HepG2, Attagene cis-factorial STAT3 reporter transcription; actives raise or lower the signal
Procedure, shortened: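 Readout is reporter transcript quantified by RT-PCR and capillary electrophoresis, with 6-FAM primer extension and HpaI digestion. Total RNA is taken 24 h after dosing transiently transfected HepG2 carrying cis-regulated reporter units. Bidirectional fit against DMSO.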

[19] = ATG_TA_CIS: Attagene CIS-FACTORIAL HepG2 Assay for human TA Basal Promoter (AID 2282964); conditions: HepG2 Attagene CIS-factorial TA basal promoter reporter; actives raise or lower the signal
Procedure, shortened: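 Multiplexed mRNA reporter assay, HepG2, 24 h. Reporter cDNA amplified, 6-FAM primer-extended, HpaI-cut, CE-sized; DMSO = negative control and baseline.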

[20] = ATG_PXRE_CIS: Attagene CIS-FACTORIAL HepG2 Assay for human Pregnane X Receptor Element (PXRE) (AID 2282957); conditions: HepG2 Attagene CIS-FACTORIAL PXRE reporter, mRNA; actives raise or lower the signal
Procedure, shortened: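 After a 24 h chemical incubation, total RNA from transfected HepG2 cells was reverse-transcribed and reporter cDNA amplified, FAM-labeled, HpaI-digested and sized by capillary electrophoresis. DMSO served as baseline for bidirectional curve fitting.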

Measured: AC50

Chain of Bile acid receptor (Homo sapiens) (Q96RI1 whole entry, looked up): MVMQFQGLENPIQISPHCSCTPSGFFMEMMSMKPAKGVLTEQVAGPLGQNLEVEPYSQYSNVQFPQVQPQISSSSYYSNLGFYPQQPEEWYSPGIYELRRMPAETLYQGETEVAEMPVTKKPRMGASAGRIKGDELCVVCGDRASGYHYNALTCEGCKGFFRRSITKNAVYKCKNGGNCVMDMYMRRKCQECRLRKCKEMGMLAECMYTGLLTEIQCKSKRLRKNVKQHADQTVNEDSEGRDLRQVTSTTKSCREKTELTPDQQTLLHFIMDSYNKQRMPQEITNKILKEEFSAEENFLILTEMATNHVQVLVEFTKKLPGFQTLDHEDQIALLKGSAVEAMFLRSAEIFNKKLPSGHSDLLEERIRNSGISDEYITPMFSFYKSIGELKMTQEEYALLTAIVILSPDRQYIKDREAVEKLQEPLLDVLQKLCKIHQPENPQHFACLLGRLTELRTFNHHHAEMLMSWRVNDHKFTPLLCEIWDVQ
Chain of Transcription factor Sp1 (Homo sapiens) (P08047 whole entry, looked up): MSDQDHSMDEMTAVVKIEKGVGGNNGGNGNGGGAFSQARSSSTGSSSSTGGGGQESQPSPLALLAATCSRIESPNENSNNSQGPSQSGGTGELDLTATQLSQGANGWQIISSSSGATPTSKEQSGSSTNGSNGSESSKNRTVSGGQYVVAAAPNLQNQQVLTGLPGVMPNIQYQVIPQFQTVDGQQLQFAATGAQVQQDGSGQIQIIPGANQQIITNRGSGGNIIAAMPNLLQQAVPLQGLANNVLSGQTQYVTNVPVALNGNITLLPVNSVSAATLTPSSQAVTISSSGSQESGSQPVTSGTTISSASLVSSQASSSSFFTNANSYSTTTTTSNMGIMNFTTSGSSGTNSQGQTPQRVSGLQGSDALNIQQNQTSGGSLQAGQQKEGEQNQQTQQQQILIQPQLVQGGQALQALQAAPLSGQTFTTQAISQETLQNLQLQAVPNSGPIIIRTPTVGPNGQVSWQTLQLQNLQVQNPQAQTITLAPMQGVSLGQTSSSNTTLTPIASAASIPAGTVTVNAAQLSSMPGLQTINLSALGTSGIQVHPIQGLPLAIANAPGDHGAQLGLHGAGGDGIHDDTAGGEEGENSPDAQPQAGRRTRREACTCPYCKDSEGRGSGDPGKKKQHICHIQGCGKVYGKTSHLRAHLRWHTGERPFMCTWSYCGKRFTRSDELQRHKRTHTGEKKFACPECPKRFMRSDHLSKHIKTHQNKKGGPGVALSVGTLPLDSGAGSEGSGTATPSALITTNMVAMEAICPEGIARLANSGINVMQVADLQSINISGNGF
Chain of Hypoxia-inducible factor 1-alpha (Homo sapiens) (Q16665 whole entry, looked up): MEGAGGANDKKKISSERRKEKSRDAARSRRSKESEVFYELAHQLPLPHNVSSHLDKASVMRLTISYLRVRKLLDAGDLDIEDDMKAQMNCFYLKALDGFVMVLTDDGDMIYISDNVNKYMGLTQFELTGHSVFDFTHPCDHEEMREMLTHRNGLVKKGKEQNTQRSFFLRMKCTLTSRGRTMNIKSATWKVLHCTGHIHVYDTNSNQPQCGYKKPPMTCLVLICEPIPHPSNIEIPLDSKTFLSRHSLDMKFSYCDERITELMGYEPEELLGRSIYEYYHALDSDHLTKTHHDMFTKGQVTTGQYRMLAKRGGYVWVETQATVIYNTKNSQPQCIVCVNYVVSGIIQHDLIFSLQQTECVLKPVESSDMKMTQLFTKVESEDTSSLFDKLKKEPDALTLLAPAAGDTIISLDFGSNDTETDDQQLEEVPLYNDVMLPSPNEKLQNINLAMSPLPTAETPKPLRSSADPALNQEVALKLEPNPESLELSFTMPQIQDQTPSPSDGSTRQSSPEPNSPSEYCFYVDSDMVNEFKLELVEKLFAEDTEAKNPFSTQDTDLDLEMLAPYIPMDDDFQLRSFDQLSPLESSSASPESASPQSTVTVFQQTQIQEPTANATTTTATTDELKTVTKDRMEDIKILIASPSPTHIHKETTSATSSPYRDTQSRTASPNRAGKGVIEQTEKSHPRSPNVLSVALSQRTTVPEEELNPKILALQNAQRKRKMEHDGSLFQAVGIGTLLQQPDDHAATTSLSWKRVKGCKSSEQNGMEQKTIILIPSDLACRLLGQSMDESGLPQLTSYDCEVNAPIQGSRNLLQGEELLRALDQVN
Chain of Paired box protein Pax-6 (Homo sapiens) (P26367 whole entry, looked up): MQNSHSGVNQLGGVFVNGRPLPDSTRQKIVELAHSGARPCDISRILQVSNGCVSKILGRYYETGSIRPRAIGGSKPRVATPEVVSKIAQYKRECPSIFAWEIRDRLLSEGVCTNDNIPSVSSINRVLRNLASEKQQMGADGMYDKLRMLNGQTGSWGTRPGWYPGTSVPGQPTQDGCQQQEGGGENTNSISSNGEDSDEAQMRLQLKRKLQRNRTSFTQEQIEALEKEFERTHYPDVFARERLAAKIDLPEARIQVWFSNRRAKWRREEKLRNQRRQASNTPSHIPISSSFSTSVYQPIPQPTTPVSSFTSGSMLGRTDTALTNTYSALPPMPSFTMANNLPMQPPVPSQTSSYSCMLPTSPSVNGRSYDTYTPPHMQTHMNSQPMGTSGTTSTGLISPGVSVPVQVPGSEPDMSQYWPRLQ
Chain of Hepatocyte nuclear factor 6 (Homo sapiens) (Q9UBC0 whole entry, looked up, the tested form may be a part): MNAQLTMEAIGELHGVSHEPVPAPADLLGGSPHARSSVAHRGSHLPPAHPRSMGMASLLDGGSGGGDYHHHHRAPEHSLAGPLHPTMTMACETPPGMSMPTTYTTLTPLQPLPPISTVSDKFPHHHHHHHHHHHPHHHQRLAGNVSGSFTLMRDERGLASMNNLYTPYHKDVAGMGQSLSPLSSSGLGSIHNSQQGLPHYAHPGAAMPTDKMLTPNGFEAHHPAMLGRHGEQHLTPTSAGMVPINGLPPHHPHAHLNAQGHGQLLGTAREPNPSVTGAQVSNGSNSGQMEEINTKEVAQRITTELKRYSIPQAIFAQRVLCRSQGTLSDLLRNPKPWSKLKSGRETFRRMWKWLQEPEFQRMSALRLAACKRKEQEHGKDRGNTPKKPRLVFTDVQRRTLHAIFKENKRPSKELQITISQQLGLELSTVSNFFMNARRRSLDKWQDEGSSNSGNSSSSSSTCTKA
Chain of Signal transducer and activator of transcription 3 (Homo sapiens) (P40763 whole entry, looked up): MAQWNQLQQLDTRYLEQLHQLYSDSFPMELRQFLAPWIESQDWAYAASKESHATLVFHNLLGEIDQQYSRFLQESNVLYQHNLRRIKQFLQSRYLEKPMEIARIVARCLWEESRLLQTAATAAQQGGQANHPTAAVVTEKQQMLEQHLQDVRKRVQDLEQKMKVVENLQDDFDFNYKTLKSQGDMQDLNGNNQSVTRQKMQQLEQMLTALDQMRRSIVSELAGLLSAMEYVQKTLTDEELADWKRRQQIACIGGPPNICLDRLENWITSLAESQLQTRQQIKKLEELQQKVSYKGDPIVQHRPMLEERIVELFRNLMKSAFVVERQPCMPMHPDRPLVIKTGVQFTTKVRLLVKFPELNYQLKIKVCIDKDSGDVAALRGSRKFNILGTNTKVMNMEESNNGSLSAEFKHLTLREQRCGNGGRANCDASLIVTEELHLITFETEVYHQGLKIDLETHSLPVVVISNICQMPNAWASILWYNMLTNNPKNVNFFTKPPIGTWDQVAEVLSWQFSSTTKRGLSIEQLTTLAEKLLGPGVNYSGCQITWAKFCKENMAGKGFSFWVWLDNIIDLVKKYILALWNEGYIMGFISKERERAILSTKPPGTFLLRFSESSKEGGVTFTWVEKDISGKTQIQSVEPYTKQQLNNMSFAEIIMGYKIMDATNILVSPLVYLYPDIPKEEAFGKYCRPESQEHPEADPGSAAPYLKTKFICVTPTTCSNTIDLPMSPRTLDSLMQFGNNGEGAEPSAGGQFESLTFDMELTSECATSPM
Chain of Heat shock factor protein 1 (Homo sapiens) (Q00613 whole entry, looked up): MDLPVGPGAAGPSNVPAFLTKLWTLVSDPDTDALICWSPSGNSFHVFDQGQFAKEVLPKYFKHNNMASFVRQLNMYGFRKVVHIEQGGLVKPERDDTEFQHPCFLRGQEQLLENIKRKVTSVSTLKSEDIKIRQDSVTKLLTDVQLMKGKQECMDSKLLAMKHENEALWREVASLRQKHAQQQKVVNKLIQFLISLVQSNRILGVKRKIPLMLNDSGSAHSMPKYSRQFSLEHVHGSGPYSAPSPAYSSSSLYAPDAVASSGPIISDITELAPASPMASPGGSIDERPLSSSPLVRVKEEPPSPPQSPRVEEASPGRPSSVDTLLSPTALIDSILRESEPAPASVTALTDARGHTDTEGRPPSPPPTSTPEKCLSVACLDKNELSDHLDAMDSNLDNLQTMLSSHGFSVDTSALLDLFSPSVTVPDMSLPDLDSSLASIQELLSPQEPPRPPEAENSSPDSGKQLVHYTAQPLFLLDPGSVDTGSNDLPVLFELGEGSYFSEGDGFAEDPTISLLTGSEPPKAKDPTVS

CCOC(OCC)OCC
not listed: [20]
inactive: all other assays above

C=CC(=O)OCC(F)(F)C(F)(F)C(F)(F)C(F)(F)C(F)(F)C(F)(F)C(F)(F)C(F)F
active: [4] 150 µM | [9] 218 µM | [10] 231 µM | [20] 38.3 µM | [15] 271 µM
not listed: [11] | [14]
inactive: all other assays above

Cc1cnccn1
not listed: [14] | [20]
inactive: all other assays above

FC(F)(F)C(F)(F)C(F)(F)C(F)(F)C(F)(F)C(F)(F)CC[Si](Cl)(Cl)Cl
not listed: [11]
inactive: all other assays above

C[Si](C)O[Si](C)C
not listed: [11] | [14] | [20]
inactive: all other assays above

CC(C)C(=O)OCc1ccccc1
not listed: [9] | [11]
inactive: all other assays above

C[C@]12CC[C@H]3C(=CCc4cc(O)ccc43)[C@@H]1CCC2=O
not listed: [8] | [20]
inactive: all other assays above

CCC(=O)OC(C)c1ccccc1 (stereo not drawn)
active: [20] 26.5 µM
not listed: [8]
inactive: all other assays above

OCCC(O)CO (stereo not drawn)
not listed: [1]
inactive: all other assays above

FC(F)(F)C(F)(F)C(F)(F)C(F)(F)C(F)(F)C(F)(F)C(F)(F)CCI
not listed: [8] | [11] | [14]
inactive: all other assays above

CC(=O)C=O
not listed: [8] | [9]
inactive: all other assays above

OC(O)C(F)(F)C(F)(F)F
active: [4] 108 µM
not listed: [9] | [14] | [20]
inactive: all other assays above

O=C(O)C(F)(F)C(F)(F)C(F)(F)OC(F)(C(F)(F)F)C(F)(F)F
active: [13] 45.9 µM
not listed: [9] | [11] | [14] | [20]
inactive: all other assays above

NC(=O)C(F)(F)C(F)(F)C(F)(F)C(F)F
not listed: [8] | [9] | [11] | [14]
inactive: all other assays above

CC(C)Nc1ccc(NC(C)C)c2c1C(=O)c1ccccc1C2=O
active: [20] 0.21 µM
not listed: [1]
inactive: all other assays above
